# Cycloheximide cs = Cycloheximide Counterscreen for Small Molecule Inhibitors of Shiga Toxin; cell reporter, cycloheximide protein synthesis inhibition counterscreen; max response, %; 12% of 300,000 active; AID 2314, 2010; in the data active = max response mostly above about 13%, no sharp cut-off; inactive = mostly below about 14%; also: read at 38.3 µM for the half of the compounds with a filed dose; 0% is about no effect
# AmpC inh detg = qHTS Inhibitors of AmpC Beta-Lactamase (assay with detergent); P00811; AmpC hydrolysis of nitrocefin, absorbance 480 nm, 0.01% Triton; Potency, µM (highest dose often 114 µM), for inactives: at the highest dose activity change, negative = inhibition, usual class: inhibitors; 0.041% of 370,000 active; AID 485294, 2010;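 also: potency is read from the fitted curve at half-maximal effect; 0% = no-compound wells and -100% = no-enzyme wells; nearly all actives have a fitted effect of over 25% in size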
# Target sequence (P00811 whole entry, looked up): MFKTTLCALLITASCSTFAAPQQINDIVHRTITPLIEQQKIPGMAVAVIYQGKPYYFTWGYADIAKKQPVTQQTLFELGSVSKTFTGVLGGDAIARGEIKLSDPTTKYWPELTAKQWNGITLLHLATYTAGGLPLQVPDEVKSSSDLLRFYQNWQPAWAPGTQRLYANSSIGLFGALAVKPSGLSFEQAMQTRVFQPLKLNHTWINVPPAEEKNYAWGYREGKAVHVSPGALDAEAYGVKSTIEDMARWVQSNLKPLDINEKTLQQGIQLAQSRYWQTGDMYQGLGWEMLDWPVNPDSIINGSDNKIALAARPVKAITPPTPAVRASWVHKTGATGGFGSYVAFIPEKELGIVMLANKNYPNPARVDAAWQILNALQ
#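 20 mM phosphate pH 7.0 + 0.01% (detergent screen) or 0.0001% Triton X-100; 5.3 nM AmpC reagent; cpd preinc 15 min RT; nitrocefin (800 uM stock) to start; A480 q20 s × 4 min; Activity was normalised to no-enzyme and no-compound control wells.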
# AmpC no deterg = qHTS Inhibitors of AmpC Beta-Lactamase (assay without detergent). P00811. AmpC nitrocefin hydrolysis, absorbance 480 nm, 0.0001% Triton. Potency, µM (top dose mostly 57.1 µM), inactives show at the top dose activity change, negative = inhibition, actives largely listed as inhibitors. 0.52% of 330,000 active;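 also: potency is read from the fitted curve at half-maximal effect; plate controls were no compound for no effect and no enzyme for full effect; nearly all actives have a fitted effect of over 20% in size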
#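 20 mM phosphate pH 7.0 + 0.01% (detergent screen) or 0.0001% Triton X-100; 5.3 nM AmpC reagent; cpd preinc 15 min RT; nitrocefin (800 uM stock) to start; A480 q20 s × 4 min; Activity was normalised to no-enzyme and no-compound control wells.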
# Shiga toxin inh = A qHTS for Small Molecule Inhibitors of Shiga Toxin. Vero cells, Shiga toxin protein synthesis inhibition reporter. inhibition, % at 38.7 µM. 9.2% of 290,000 active; in the data active = inhibition mostly above about 28%, no sharp cut-off; inactive = mostly below about 43%; also: 0% is about no effect
# SARS PLpro yeast = qHTS of Yeast-based Assay for SARS-CoV PLP; AID 485353, 2010; Potency, µM (series often up to 32.9 µM), for inactives: top-dose activity, positive = growth rescue, usual class: activators; 0.19% of 330,000 active; S. cerevisiae expressing SARS-CoV PLpro, growth rescue; calls by dose curve; also: potency is read from the fitted curve at half-maximal effect; 0% is about no effect; nearly all actives have a fitted effect of over 55% in size
# AMA1 RON2 block = qHTS for Inhibitors of AMA1-RON; Towards Development of Antimalarial Drug Lead: Primary Screen. Plasmodium falciparum AMA1 (3D7) - RON2 peptide interaction. AlphaScreen AMA1-biotinylated RON2 peptide binding. Potency, µM (titrated, usually from 58.2 µM), inactives show at the highest dose activity change, negative = inhibition, actives largely listed as inhibitors. 0.2% of 360,000 active. AID 720542, 2013;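 also: potency is read from the fitted curve at half-maximal effect; 0% = vehicle wells and -100% = peptide control; nearly all actives have a fitted effect of over 45% in size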
#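 AMA1 (3D7) with his tag at 25 nM final met compounds first, then biotinylated RON2 peptide at 25 nM; detection used donor plus acceptor beads, 10 µg/mL apiece, read by AlphaScreen after 30 min at room temperature.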
# The depositor's hits bear a star; u = inconclusive; x = not tested or not shown; + = active, no number; [ ] = dose if it differs, or a comment. This is one part of a sample in which hits are shown more often than they occur. Unless noted, calls follow the shape of the dose curve; as a rule, active = well fitted curve in the direction sought with a large enough effect; inconclusive = small, poorly fitted or top-dose-only effect, or another doubt; inactive = no such curve, though single readings can be large; an effect the other way counts as inactive or inconclusive.
SMILES,Cycloheximide cs,AmpC inh detg,AmpC no deterg,Shiga toxin inh,SARS PLpro yeast,AMA1 RON2 block
C/C=N/NC(=O)c1cc(Br)ccc1O,11.8,-1.6%,-33.1%,20.4,-7.4%,37.2%
Cc1ccc(N=Nc2c(O)[nH]c3ccc(F)cc23)cc1,50.5*,4.7%,-19.9%,67.4*,-0.3%,-1.5%
[O-]/[N+](=C/c1ccc(F)cc1)c1ccc(Cl)cc1,54.4*,3.6%,-10.8%,53.4,4.5%,-1.3%
O=C1CS/C(=N/N=C/c2ccccc2OS(=O)(=O)c2ccccc2)N1,2.7,-14.8%,-31.7%,-7.9,-1.6%,30.5%
COc1cccc(NC(=O)CNS(=O)(=O)c2ccc(Cl)cc2)c1,-0.6,-11.6%,-23.7%,2.7,19.9%,2.3%
CCc1ccccc1OCC(=O)Nc1ccc(S(N)(=O)=O)cc1,0.7,1.7%,-27.0%,23.4,-2.3%,4.8%
Cc1csc(NC(=O)c2sc3nc(-c4cccs4)ccc3c2N)n1,41.0*,2.0%,-10.8%,69.4*,u,60.4%
O=C1c2ccccc2C(Nc2ccc(F)c(Cl)c2)N1c1ccccn1 (stereo not drawn),-10.5,-15.7%,-22.4%,-14.3,-1.1%,-1.2%
Cc1ccccc1-c1nc(C#N)c(N2CCC(C)CC2)o1,23.5*,-11.6%,-28.6%,46.1*,-5.0%,u
CCOC(=O)C(=O)CC(=O)c1ccc2c(c1)OCCO2,29.6*,0.5%,-28.5%,50.5,-0.2%,-2.3%
Cn1c(C(=O)NCC2CCCO2)cc2c(=O)[nH]c3ccccc3c21 (stereo not drawn),4.6,2.8%,-7.4%,9.4,13.6%,19.4%
O=C(CSc1nc2ccccc2c2nc3ccccc3n12)NCc1ccco1,28.4*,-0.5%,2.7%,50.5*,5.1%,14.6%
O=c1c2ccccc2ncn1-c1ccc2c(c1)OCCO2,31.6*,1.3%,-11.0%,64.7*,3.0%,7.9%
COc1ccc(C2CC(c3cccc(C)c3)n3ncnc3N2)cc1 (stereo not drawn),-3.8,u,u,8.4,5.7%,2.4%
O=C(Nc1ccc(Br)cc1F)c1ccncc1,25.1*,u,-2.3%,56.1*,-15.2%,5.5%
COc1cccc(OCc2cc(C(=O)N(C)C3CCOCC3)no2)c1,4.5,2.3%,1.6%,19.5,0.9%,13.0%
COc1ccc2cc(/C(C)=N/NC(=O)C3CC3)ccc2c1,26.3*,u,-23.2%[11.4 µM],48.5*,-0.9%,-7.7%
COc1cccc(CNC(=O)Cn2cc3c(n2)CCCC3)c1,-0.7,-16.0%,u,-9.0,5.8%,-0.9%
O=C(NCCc1ccccc1)c1noc2c1CCc1ccccc1-2,18.7*,-2.8%,-11.0%,39.0*,3.4%,-1.8%
COc1ccc(/C=N/NC(=O)CCc2nc3ccccc3[nH]2)cc1,-2.3,-5.5%,-33.4%,21.4,4.6%,7.4%
COC(=O)[C@@]12C[C@@H](CC(=O)NCc3cccc4ccccc34)C(=O)N(Cc3ccc4c(c3)OCO4)C1=CCC(C)(C)C2,x,x,x,x,x,1.2%
O=C(c1cc(COc2cccc(C(F)(F)F)c2)on1)N1CCC(c2ccccc2)CC1,8.4,11.4%,7.4%,3.5,-1.6%,22.4%
Cc1cccc(/C=N/n2c(-c3ccccn3)n[nH]c2=S)c1,34.9*,-7.8%,-19.1%,47.4*,7.0%,x
O=C1CSC(=S)N1/N=C/C=C/c1ccccc1,9.9,u,u,34.9,13.7%,24.9%
COC(=O)c1ccc(OC(=O)c2ccco2)cc1,0.9,-1.6%,-7.0%,-9.3,5.0%,-0.7%
SMILES,Cycloheximide cs,AmpC inh detg,AmpC no deterg,Shiga toxin inh,SARS PLpro yeast,AMA1 RON2 block
CC(=O)c1c(C)nc(-c2ccc(Cl)cc2)nc1N,43.9*,4.9%,-12.7%,96.0*,0.2%,-9.9%
CCOc1ccc(/C(O)=C2/C(=O)C(=O)N(CC3CCCO3)C2c2ccc(C)o2)cc1 (stereo not drawn),-5.2,4.9%,-16.4%,42.4,-0.3%,-4.5%
CCN(CC)c1ccc(NC(=O)c2ccc3c(c2)OCO3)c(C)c1,16.9*,0.5%,-25.4%,13.3,8.1%,0.0%
O=C1C2C(C(=O)N1/N=C/c1ccco1)C1C=CC2C12CC2 (stereo not drawn),4.4,4.5%,-6.7%,16.6,4.9%,-11.4%
CCCOc1ccc(C(=O)Nc2ccc(S(=O)(=O)Nc3onc(C)c3C)cc2)cc1,-6.1,u,-22.3%,12.6,-1.4%,2.8%
O=C(Nc1nccs1)c1ccc(Cl)c([N+](=O)[O-])c1,42.8*,-0.7%,-21.4%,42.9,-14.1%,94.1%
COc1ccc(C2c3c(ncn(Cc4ccco4)c3=N)Oc3ccc4ccccc4c32)cc1 (stereo not drawn),-1.2,6.6%,-28.1%,38.4,-3.1%,-1.8%[11.6 µM]
COc1ccc(/C=N/NC(=O)c2cc(C)n(-c3ccccc3)c2C)cc1OC,25.2*,10.0%,-11.2%,87.0*,4.2%,-4.1%
Cc1ccccc1CSc1nnc(-c2cnccn2)n1C,30.6*,-2.7%,0.9%,57.1*,-0.6%,-13.0%
COc1cccc(CNC(=O)CCc2nnc3ccc(NCCCN4CCCC4=O)nn23)c1,9.6,-7.5%,2.2%,1.4,-1.4%,3.4%
CN(C(=O)COC(=O)c1ccc2ccccc2n1)C1CCCCC1,x,x,-10.8%,x,26.6%,-6.8%
S=C(NCCC1=CCCCC1)Nc1ccc(Cl)cc1,44.3*,-1.3%,-39.3%,62.8*,1.6%,-1.0%
CCOC(=O)C(NC(=O)c1ccccc1)(OCc1ccccc1)C(F)(F)F (stereo not drawn),-1.9,-5.0%,-7.0%,-3.1,5.7%,3.6%
CCCOc1cccc(C(=O)Nc2ccc(Br)cc2F)c1,41.6*,-5.9%,-35.4%,67.7*,3.7%,-23.4%
Cc1ccc(CNCC(O)(c2ccccc2)c2ccccc2)cc1,14.7*,-1.0%,-5.7%,22.6,0.3%,19.0%
O=C(NCC1CCOCC1)C1CCC(=O)N(Cc2cccc(C(F)(F)F)c2)C1 (stereo not drawn),19.5,u,17.4%,14.2,0.6%,-7.1%
CCOc1ccc(CNS(=O)(=O)c2ccc3[nH]c(=O)ccc3c2)cc1,x,2.4%,x,x,x,x
CN(CC(=O)NCc1ccccn1)S(=O)(=O)c1ccc(F)cc1,0.5,7.6%,-6.0%,11.5,-0.9%,-4.9%
COc1ccc(Cl)cc1NC(=O)Nc1ccc(C(=O)N2CCCC2)cc1,16.8*,-5.4%,85.8%,54.7*,-10.1%,-0.5%
Cn1c(SCC(=O)NCc2ccco2)nc2ccccc2c1=O,7.1,2.2%,-19.8%,73.5*,-2.8%,-3.0%
COc1ccc(C2C(C#N)=C(N)Nc3nc4ccccc4n32)cc1 (stereo not drawn),27.2*,u,-36.2%,26.4*,-2.5%,-20.8%
Cc1ccccc1OCC(=O)Nc1ccc2oc(=O)ccc2c1,33.2*,5.9%,-17.4%,54.1,-2.2%,12.7%
C/C(=N\NC(=O)c1ccccc1O)C1C(=O)c2ccccc2C1=O,29.4*,-2.4%,-36.6%,35.7,14.1%,-2.7%
CC(=O)c1cnc2cc(C)nn2c1C,-1.8,0.6%,-14.8%,-4.2,3.5%,-4.0%
CCOc1cc(C(=O)NC)cc(Br)c1OC,-3.0,2.7%,-1.7%,-6.9,-0.8%,-4.1%
